Key:
Assay type in all cases: functional
[1] = biological target: Solute carrier family 2, facilitated glucose transporter member 1 (Homo sapiens) (UniProt P11166); experiment: ST_JUDE_LEISH: Cytotoxicity at 2uM final concentration against transgenic Leishmania Mexicana promastigotes LmGLUT1 that are glucose transport deficient and complemented with the human glucose transporter GLUT1. Activity is measured by DNA content using SYBR green in vitro
[2] = biological target: Hexose transporter 1 (Plasmodium falciparum) (UniProt O97467); experiment: ST_JUDE_LEISH: Cytotoxicity at 2uM final concentration against transgenic Leishmania Mexicana promastigotes LmPfHT that are glucose transport deficient and complemented with the Plasmodium falciparum hexose transporter. Activity is measured by DNA content using SYBR green in vitro
[3] = biological target: Glucose transporter (Leishmania mexicana) (UniProt O61059); experiment: ST_JUDE_LEISH: Cytotoxicity at 2uM final concentration against transgenic Leishmania Mexicana promastigotes LmGT2 that are glucose transport deficient and complemented with the L. Mexicana glucose transporter 2. Activity is measured by DNA content using SYBR green in vitro

Sequence of Solute carrier family 2, facilitated glucose transporter member 1 (Homo sapiens) (P11166 whole entry): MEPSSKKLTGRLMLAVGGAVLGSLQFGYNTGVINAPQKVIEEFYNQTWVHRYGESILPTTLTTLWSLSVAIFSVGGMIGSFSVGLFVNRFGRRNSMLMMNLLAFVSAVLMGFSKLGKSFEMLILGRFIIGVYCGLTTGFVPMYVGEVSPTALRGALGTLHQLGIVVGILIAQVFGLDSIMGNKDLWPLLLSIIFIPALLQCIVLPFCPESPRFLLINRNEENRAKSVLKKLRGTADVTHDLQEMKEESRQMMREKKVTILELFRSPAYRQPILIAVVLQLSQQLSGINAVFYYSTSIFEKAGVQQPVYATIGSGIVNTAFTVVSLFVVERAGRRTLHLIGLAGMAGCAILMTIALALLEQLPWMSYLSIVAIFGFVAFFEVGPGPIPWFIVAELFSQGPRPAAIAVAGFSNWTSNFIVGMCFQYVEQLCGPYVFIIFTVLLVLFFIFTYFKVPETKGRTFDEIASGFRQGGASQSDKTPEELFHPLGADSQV

Structure (SMILES): CCOC(=O)c1c(NC(NC(=O)c2ccc(C(C)(C)C)cc2)C(Cl)(Cl)Cl)sc2c1CCCC2 (stereo unspecified)
- inhibition [1]: 10.5%
- inhibition [2]: 8.72%
- inhibition [3]: 9.68%

Structure (SMILES): CCN1CCC(N(Cc2ccc(-c3ccc(C(F)(F)F)cc3)cc2)C(=O)CCCCn2c(CCc3cccc(F)c3F)nc(=O)c3ccccc32)CC1
- inhibition [1]: 1.08%
- inhibition [2]: -1.15%
- inhibition [3]: -0.6%

Structure (SMILES): CCCC(C)Nc1nc(C)cc(N[C@@H](CC(C)C)C(=O)Nc2ccc(OC)cc2)n1 (stereo partly specified)
- inhibition [1]: 3.3%
- inhibition [2]: 3.9%
- inhibition [3]: 1.36%

Structure (SMILES): Oc1ccc(CCNc2nc(NCCOc3ccccc3-c3ccccc3)nc(N3CCNCC3)n2)cc1
- inhibition [1]: 1.26%
- inhibition [2]: 0.85%
- inhibition [3]: 1.75%

Structure (SMILES): COc1ccc(Cc2cnc(N)nc2N)cc1OCCCOc1ccccc1
- inhibition [1]: -0.49%
- inhibition [2]: 0.92%
- inhibition [3]: -0.52%

Structure (SMILES): c1cc(CNCCc2ccncc2)cc(-c2ccc(-c3nc4ccccc4[nH]3)cc2)c1
- inhibition [1]: 1.46%
- inhibition [2]: 2.38%
- inhibition [3]: 0.79%

Structure (SMILES): O=C(NCCc1ccccc1)N(Cc1cccc(-c2ccc(CNCCc3ccccc3)cc2)c1)C1CCN(Cc2ccccc2)CC1
- inhibition [1]: 0.95%
- inhibition [2]: -0.75%
- inhibition [3]: 0.12%

From ChEMBL document CHEMBL3433997, “St. Jude Leishmania screening dataset” (2016)
